The text below walks through data of PubChem BioAssay AID1439 (NMMLSC, 2008).

The campaign covered roughly 220,000 compounds. About 770 (0.35%) were called active. Inconclusive results (about 15%) are left out. For the sample, actives were picked, then their nearest neighbours and some compounds at random. A number with no mark means an inactive call. No stated cut-off is given here; in the data, active means binding response below about 49% or above about 150%; inconclusive means no clear call, values can overlap the other calls; inactive means in between.

Chain of Guanine nucleotide-binding protein G(o) subunit alpha (Homo sapiens) (P09471 whole entry, looked up): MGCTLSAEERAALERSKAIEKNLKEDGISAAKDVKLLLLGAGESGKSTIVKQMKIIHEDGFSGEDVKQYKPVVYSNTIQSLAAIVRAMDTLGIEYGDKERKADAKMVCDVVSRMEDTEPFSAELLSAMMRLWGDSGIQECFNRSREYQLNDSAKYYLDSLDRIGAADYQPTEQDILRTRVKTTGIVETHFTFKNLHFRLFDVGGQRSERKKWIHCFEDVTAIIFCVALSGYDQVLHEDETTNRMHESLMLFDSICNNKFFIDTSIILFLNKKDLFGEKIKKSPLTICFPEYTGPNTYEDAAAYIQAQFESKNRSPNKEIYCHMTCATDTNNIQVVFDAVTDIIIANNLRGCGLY

The assay addresses Guanine nucleotide-binding protein G(o) subunit alpha (Homo sapiens) (UniProt P09471). In words: compounds changing RGS7 association with Galphao – biochemical, multiplexed bead flow cytometry, primary screen (AID 1439).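 Further: fluorescent Galphao held in activated GDP-AlF4 state binding bead-coupled RGS7.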 The conditions noted are these: at 10 µM, actives lie on both sides. In general terms: In flow cytometry, cells or beads pass a laser one at a time.
As to `CC(=O)NC(Cc1ccc(F)c(F)c1)C(=O)NC1CCN(C(=O)c2ccc(C)cc2)CC1` (stereo not drawn), the binding response (% of control) was 95.6%.

As for `COc1ccc(/C(O)=C2\C(=O)C(=O)N(Cc3ccco3)C2c2ccc(OC)cc2OC)cc1` (stereo not drawn), the binding response (% of control) was 98.7%. Regarding `Cc1nc2ccccc2c(C)c1C(=O)c1ccc(F)cc1`, the binding response (% of control) was 97.5%.

Regarding `CC(=O)NC1C(OCc2ccccc2)OC(COC(C)=O)C(OC(C)=O)C1OC(C)=O` (stereo not drawn), the binding response (% of control) is 99.5%. Then `O=C(NCC1COc2ccccc2O1)C1(c2ccccc2)CCCC1` (stereo not drawn), with 103%; and `COc1ccc(C(=O)COC(=O)c2ccc3ccccc3n2)cc1`, with 39% [inhibitor] (active); and `COCCNc1nc2nonc2nc1N(C)Cc1ccc(C)cc1`, with 101%.

In the case of `Cc1ccc(S(=O)(=O)/N=C(/Nc2ccc3[nH]c(=O)[nH]c3c2)c2ccccc2)cc1`, the binding response (% of control) is 104%. As for `CCOC(=O)c1ccc(N2C(=O)CC(N3CCN(C(=O)c4ccccc4)CC3)C2=O)cc1` (stereo not drawn), the figure is 99.4%; as for `Cc1ccc(NC(=O)NCC(c2cccnc2)N2CCOCC2)cc1` (stereo not drawn), 100%. As for `FC(F)Oc1ccccc1C1CC(c2ccc(Br)s2)Nc2ncnn21` (stereo not drawn), the figure is 163% (active). As for `COc1cc2c(cc1OC)CN(C(=O)c1ccc(S(=O)(=O)N3CCCCCC3)cc1)CC2`, the figure is 89.7%; as for `COc1ccc(N2C(=O)/C(=C\c3ccco3)N=C2SCC(N)=O)cc1Cl`, 93.9%. Turning to `CS/C(=C\[N+](=O)[O-])Nc1ccc(C)cc1`, the binding response (% of control) is 106%. As for `COCC(C)n1c(C)cc(C(=O)COc2ccc(C)nc2[N+](=O)[O-])c1C` (stereo not drawn), the figure is 100%; as for `CC(C)OCCCNC(=S)N1CCC(C(=O)c2ccc3c(c2)OCCO3)CC1`, 105%. Then `CCOc1ccccc1NC(=O)CCN1CCN(S(=O)(=O)c2ccc(OC)cc2)CC1`, with 100%; and `Cc1cc(C)n(CCNCc2c(C(=O)N3C[C@@H](C)O[C@@H](C)C3)nc3ccc(Cl)cn23)n1`, with 98.3%. In the case of `Cc1ccc(S(=O)(=O)CC(=O)Nc2c(C)n(C)n(-c3ccccc3)c2=O)cc1`, the binding response (% of control) was 95.9%. Then `Cc1cc(NC(=O)COc2ccc(Cl)cc2Cl)n(CCC#N)n1`, with 93.9%. Then `COc1ccc(Br)cc1/C=N/NC(=O)c1cccc(S(=O)(=O)N2CCOCC2)c1`, with 112%; and `Cc1c(C(=O)Nc2ccccc2Cl)oc2ccc(S(=O)(=O)N3CCC4(CC3)OCCO4)cc12`, with 103%. Then `CN(C)CCn1c(=S)[nH]c2ccc(Cl)cc2c1=O`, with 97.9%.

For the compound `CC(=O)Nc1nc(N(C)C)nc(N(C)C)n1`, the binding response (% of control) is -0.2% [inhibitor] (active). For the compound `NC(=O)C1(N2CCCCC2)CCN(C(=S)Nc2ccc(Cl)cc2)CC1`, the binding response (% of control) is 108%.

For `CCOC(=O)c1nc(C)n(-c2ccc(Cl)cc2Cl)n1`, the binding response (% of control) is 102%. Then `CC(=O)c1ccc(NC(=O)CSC(=S)N2CCCC2)cc1`, with 102%. For `CCn1ccnc1CN(C)Cc1nc(-c2ccc3c(c2)OCO3)no1`, the binding response (% of control) is 96.5%. As for `O=C(CCCCCn1c(=O)[nH]c2ccccc2c1=O)NCCc1c[nH]c2ccccc12`, the figure is 102%; as for `Cc1ccc(C(=O)Nc2ccc(C)c(S(=O)(=O)N(C)C)c2)s1`, 99.1%. As for `CCCC(=O)N=c1sc2cccc(F)c2n1C`, the figure is 18% [inhibitor] (active); as for `O=C(CCn1ccc([N+](=O)[O-])n1)Nc1nccs1`, 97.4%; as for `O=C(Nc1cccc(F)c1)c1ccc(S(=O)(=O)N2CCCC2)cc1`, 97.7%. Then `Cc1cc(C)nc(/N=C2\NC(=O)CC(C(=O)O)N2c2ccc(Cl)cc2Cl)n1` (stereo not drawn), with 170% (active); and `Cc1cccc(N2CCN(Cc3c(C)n(C)n(-c4ccccc4)c3=O)CC2)c1C`, with 103%.

As for `CC(C)CC(CC(C)C)=NNC(=O)c1ccc(CSc2nncn2C)cc1`, the binding response (% of control) was 99.5%. Then `Cn1c(CCN2CCCCCC2)nc2cc(NC(=O)Nc3ccccc3)ccc21`, with 106%; and `CCCC(=O)n1nc(-c2ccccc2)nc1N`, with 23.4% [inhibitor] (active); and `Clc1cccc(-c2nc(NCC3CCCO3)c3ccccc3n2)c1` (stereo not drawn), with 99.5%. Then `CCC(=O)OCCNc1nc(-c2ccccc2)nc2ccccc12`, with 110%; and `CN(CCc1ccccn1)C(=O)CCC1CCCN(Cc2ccccc2OC(F)F)C1` (stereo not drawn), with 102%. As for `CCCNC(=O)c1c(Cl)cnn1-c1ccc(C)cc1`, the figure is 96.6%. As for `Cc1cc(C)n(-c2ccc(Cl)c(C(=O)O)n2)n1`, the binding response (% of control) was 96.7%. Regarding `CC(C)C(O)C1CCN(Cc2nc(Cc3ccccc3Cl)no2)CC1` (stereo not drawn), the binding response (% of control) is 101%. As for `CCCn1c(SCC(=O)N2CCc3ccccc32)nnc1-c1ccncc1`, the figure is 96%.

Regarding `CC(C)(C)C(=O)CN1C2=NCCN2c2ccccc21`, the binding response (% of control) is 109%. As for `CCN(CC)CCOc1ccc2c(c1)C(=NNC(=O)c1ccccn1)c1cc(OCCN(CC)CC)ccc1-2`, the figure is 216% (active); as for `O=C(NCCCN1CCOCC1)c1ccc([N+](=O)[O-])cc1[N+](=O)[O-]`, 101%. Regarding `Cc1cc(C)n2nc(C(=O)N(C)C(c3ccccc3)c3ccccc3)nc2n1`, the binding response (% of control) is 99%. Regarding `Cc1nc2cc(NC(=O)NC3CC3)ccc2n1C`, the binding response (% of control) was 99%. Take `CN(C)CCN=c1cc(-c2ccccc2)oc2ccc(Cl)cc12`: the binding response (% of control) is 155% (active). As for `COc1ccc(OC)c(/C=N/NC(=O)CSc2nnc(C)n2-c2ccccc2)c1`, the figure is 105%; as for `CC(=O)Nc1ccc(/C=N/NC(=O)c2cccs2)cc1`, 99.9%; as for `Cc1c(NC(=S)NC(=O)CCc2ccccc2)c(=O)n(-c2ccccc2)n1C`, 103%. For `CCOc1cc(NC(=O)c2ccccn2)c(OCC)cc1NC(=O)c1ccc(OC)cc1`, the binding response (% of control) is 107%.

As for `Cc1ccccc1C(=O)Nc1ccc(N2CCCCCC2)cc1`, the binding response (% of control) is 91.3%.

For the compound `O=C(NCc1ccco1)C(=O)c1cn(CC(=O)N2CCCCCC2)c2ccccc12`, the binding response (% of control) was 93.9%. Then `COc1cccc(C2c3[nH]c4ccccc4c3CCN2Cc2cccc(C)n2)c1` (stereo not drawn), with 102%; and `O=S(=O)(c1ccccc1)N(CC(O)CN1CCCCC1)c1ccccc1` (stereo not drawn), with 110%; and `CCOC(=O)C1Sc2[nH]c(=O)sc2C(c2ccc(Cl)cc2)C1C(=O)OCC` (stereo not drawn), with -17.7% [inhibitor] (active). Take `O=C(COc1ccc(Cl)cc1)N1CCN(c2cccc(C(F)(F)F)c2)CC1`: the binding response (% of control) was 104%. As for `COc1cc(C2/C(=C(\O)c3ccc4c(c3)CC(C)O4)C(=O)C(=O)N2Cc2ccco2)ccc1O` (stereo not drawn), the figure is 17.7% [inhibitor] (active); as for `O=C(CCc1ccccc1)Nc1ccc(NC(=O)C2CCCCC2)nc1`, 105%.
